Screening data deposited in PubChem BioAssay by National Center for Advancing Translational Sciences (NCATS).
AmpC inh no detg: blocks E. coli AmpC beta-lactamase in detergent-free assay; P00811; AmpC nitrocefin hydrolysis, absorbance 480 nm, 0.0001% Triton; Potency, µM (series often up to 57.1 µM), for the others: top-dose activity change, negative = inhibition, actives largely listed as inhibitors; actives 0.52% (n = 330,000); AID 485341;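 further: plate controls were no compound for no effect and no enzyme for full effect; nearly all actives have a fitted effect of over 20% in size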
Target sequence (P00811 whole entry, looked up): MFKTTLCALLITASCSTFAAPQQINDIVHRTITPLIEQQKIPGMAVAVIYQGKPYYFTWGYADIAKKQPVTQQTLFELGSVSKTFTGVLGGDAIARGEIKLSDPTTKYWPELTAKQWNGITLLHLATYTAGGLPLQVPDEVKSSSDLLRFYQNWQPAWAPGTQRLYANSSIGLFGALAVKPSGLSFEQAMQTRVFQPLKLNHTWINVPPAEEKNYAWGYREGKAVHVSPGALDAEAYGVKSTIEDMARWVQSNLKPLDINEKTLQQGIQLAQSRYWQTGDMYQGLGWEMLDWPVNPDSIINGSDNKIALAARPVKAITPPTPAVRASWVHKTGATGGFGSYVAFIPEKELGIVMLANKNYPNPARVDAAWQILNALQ
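20 mM phosphate pH 7.0 + 0.01% (detergent screen) or 0.0001% Triton X-100; 5.3 nM AmpC reagent; cpd preinc 15 min RT; nitrocefin (800 uM stock) to start; A480 q20 s × 4 min; Activity was normalised to no-enzyme and no-compound control wells.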
FBPA Giardia inh: inhibitors of Giardia lamblia fructose-1,6-bisphosphate aldolase | A8B2U2 | purified Giardia FBPA | Potency, µM (doses to about 59.6 µM), without a hit: top-dose activity, negative = inhibition, most hits filed as inhibitors | actives 0.71% (n = 290,000); further: nearly all actives have a fitted effect of over 55% in size
Target sequence (A8B2U2 whole entry, looked up): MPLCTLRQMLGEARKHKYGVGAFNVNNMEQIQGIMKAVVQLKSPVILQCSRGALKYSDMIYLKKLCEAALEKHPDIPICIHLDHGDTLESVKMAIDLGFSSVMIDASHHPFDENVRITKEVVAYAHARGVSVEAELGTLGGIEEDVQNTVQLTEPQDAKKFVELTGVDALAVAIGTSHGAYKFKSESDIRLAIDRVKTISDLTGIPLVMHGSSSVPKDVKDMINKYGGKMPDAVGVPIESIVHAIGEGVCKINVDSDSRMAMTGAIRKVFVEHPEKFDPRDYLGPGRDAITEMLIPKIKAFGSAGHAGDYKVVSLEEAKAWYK
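Giardia FBPA (40 nM reagent) was preincubated 10 min at RT with compound (up to 57.5 uM final), then substrate plus GAPDH/TPI/NAD/arsenate coupling system with diaphorase/resazurin was added; resorufin fluorescence (525/598 nm) was read after 20 min.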
Sm TGR inh: S. mansoni TGR enzyme inhibition. actives 3% (n = 360,000). purified TGR, DTNB reduction, TNB absorbance 405 nm. Q962Y6. Potency, µM (titrated, usually from 114 µM), without a hit: at the top dose activity change, negative = inhibition, usual class: inhibitors; further: nearly all actives have a fitted effect of over 60% in size
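TGR 20 nM + NADPH 100 uM (dispensed conc.), cpd preinc 15 min RT; start with NADPH (500 uM addition) then DTNB (15 mM addition). Kinetic TNB absorbance, 405 nm filter. Four-parameter Hill fit across titration.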
AmpC inh detg: blocks E. coli AmpC beta-lactamase in detergent assay. AmpC hydrolysis of nitrocefin, absorbance 480 nm, 0.01% Triton. Potency, µM (highest dose often 114 µM), for inactives: at the highest dose activity change, negative = inhibition, actives largely listed as inhibitors. actives 0.041% (n = 370,000). AID 485294;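 further: 0% = no-compound wells and -100% = no-enzyme wells; nearly all actives have a fitted effect of over 25% in size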
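20 mM phosphate pH 7.0 + 0.01% (detergent screen) or 0.0001% Triton X-100; 5.3 nM AmpC reagent; cpd preinc 15 min RT; nitrocefin (800 uM stock) to start; A480 q20 s × 4 min; Activity was normalised to no-enzyme and no-compound control wells.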
RE007 growth inh: less growth of the S. pombe RE007 Vpr strain; S. pombe RE007 Vpr strain, BacTiter-Glo ATP luminescence, 24 h; actives 0.21% (n = 360,000); Potency, µM (titrated, usually from 92.2 µM), without a hit: at the highest dose activity change, negative = less growth, most hits filed as inhibitors; AID 651644; active means well fitted falling curve with a large enough effect; inconclusive means small, poorly fitted or top-dose-only effect; inactive means no such curve, though single readings can be large or run the other way; further: nearly all actives have a fitted effect of over 50% in size
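Fission yeast strain RE007, carrying one chromosomally integrated HIV-1 vpr copy, was seeded at OD 0.01 in PMG+AL medium with 23 nL pinned compound. After 24 h at 30 °C and 99% humidity, viability was read by BacTiter-Glo luminescence.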
* hit, by the source's call; i = inactive; ? = inconclusive; . = not tested or not shown; ! = repeats disagree; [ ] = dose if it differs, or a comment. Sampled rows, rich in hits. Any-hit rate of the full collection: about 3.4%. Unless noted, the call rests on the fitted dose curve; in most records, active means well fitted curve in the direction sought with a large enough effect; inconclusive means small, poorly fitted or top-dose-only effect, or another doubt; inactive means no such curve, though single readings can be large; an effect the other way counts as inactive or inconclusive. Unless noted, on the % scale 0 is the no-effect control and ±100 the full control effect; potency means the concentration at half of the fitted maximal effect.

SMILES	AmpC inh no detg	FBPA Giardia inh	Sm TGR inh	AmpC inh detg	RE007 growth inh
Cc1ccc2cccnc2c1NC(=S)NC(=O)c1ccccc1	-27%	?	35µM*	0%	-13%
O=C(CSc1nnc(-c2cnccn2)n1Cc1ccco1)c1ccccc1	-10%	-7%	35µM*	-19%	0%[3.69 µM]
CSc1nnc(CNS(=O)(=O)c2ccc(F)cc2)n1C	-5%	2%	0%	-14%	-8%
O=C(NCc1ccco1)c1cccc(S(=O)(=O)N2CCCCC2)c1	-25%	-1%	25µM*	-10%	-12%
COC(=O)C1(CO)NC(c2ccc(C)cc2)C2C(=O)N(c3ccccc3)C(=O)C21 (centres undefined)	0%	8%	-15%	2%	11%
COc1ccc(-c2cc(N)n(S(=O)(=O)c3c(F)c(F)c(F)c(F)c3F)n2)cc1OC	-25%	17%	2.5µM*	?	15%
CC(C)c1ccc(N2C(=O)CS(=O)(=O)C23C(=O)N(Cc2cccc(F)c2)c2ccccc23)cc1 (centres undefined)	.	.	1%	-3%	.
CCCS(=O)(=O)c1nc(S(=O)(=O)c2ccc(C)cc2)c(N2CCC(C(N)=O)CC2)s1	48%	10%	45µM*	-9%	6%
COC(=O)c1ccc2c(=O)n(CCCCCC(=O)N3CCN(c4cc(Cl)ccc4C)CC3)c(=O)[nH]c2c1	.	.	-11%	4%	.
CSc1cccc(CN2CCC(CO)(Cc3ccccc3)CC2)c1	52%	4%	16%	1%	-22%
COc1ccc(CC2C(=O)N(C)C(=O)N(C)C2=O)c(OC)c1	-13%	?	?	-5%	14%
O=C(Nc1nc(-c2ccc(Cl)cc2)cs1)C1CCCO1 (centres undefined)	2%	-15%	-13%	-12%	22µM*
COC(=O)CSc1nnc(-c2ccco2)n1Cc1ccco1	1%	-7%	13µM*	-8%	-9%
Cc1nn(C(=O)c2cccc(Cl)c2)c(C)c1S(=O)(=O)N1CCOCC1	.	.	20µM*	?	.
COc1cccc(NS(=O)(=O)c2ccc3[nH]cc(C(=O)NCCc4ccc(C)cc4)c(=O)c3c2)c1	6.3µM*	.	-7%	-13%	.
Cc1ccc(-c2ccc(CCC(=O)O)n2-c2ccc(C(=O)O)cc2)cc1	-20%	7%	14µM*	1%	.
Cc1ccc(-n2cccc2/C=C2\C(=N)N3N=C(C(C)C)SC3=NC2=O)cc1	16µM*	1%	7%	?	4%
Cc1occc1C(=O)NC(C)C1CCCO1 (centres undefined)	-8%	-6%	22µM*	2%	13%
CC(C)CC(OC(=O)c1nsc(Cl)c1Cl)C(=O)NC1CCCC1 (centres undefined)	-14%	6%	6%	-6%	-24%
O=C(COC(=O)C1=COCCO1)Nc1ncc(Cl)cc1Cl	-15%	.	-1%	?	-20%
CN(C)S(=O)(=O)c1ccc2c(c1)C(=O)c1cc(S(=O)(=O)N(C)C)ccc1CC2	-9%	.	-6%	-3%	.
O=C(Nc1cccc(C(F)(F)F)c1)Nc1ccc2[nH]c(=O)[nH]c2c1	-13%	-1%	-14%	-1%	5%
O=S(=O)(Nc1cccc(-c2ccc(N3CCCCCC3)nn2)c1)c1ccccc1Cl	2.5µM*	.	3%	-11%	12%
COC12C(COC(N)=O)C3=C(C(=O)C(C)=C(N)C3=O)N1CC1C2N1C (centres undefined)	-20%	?	13µM*	6%	5%
Cc1ccc(C(=O)COC(=O)COc2ccccc2[N+](=O)[O-])s1	-32%	.	-16%	-3%	26%
SMILES	AmpC inh no detg	FBPA Giardia inh	Sm TGR inh	AmpC inh detg	RE007 growth inh
CCC1Oc2ccccc2N(CC(=O)NCCC2=CCCCC2)C1=O (centres undefined)	-5%	1%	-11%	-4%	-2%
O=C(COc1ccc(Cl)cc1)Nc1c(-c2cccs2)nc2ccccn12	-19%	2%	-29%	1%	-8%
CCOC(=O)C1=C(C)N=C2SC(C)C(=O)N2C1c1ccc(OC(C)=O)c(OC)c1 (centres undefined)	27%	-12%	50µM*	-11%	0%
Cc1ccc2onc(CC(=O)N3CCN(c4cccc(Cl)c4)CC3)c2c1	.	.	-27%	-1%	.
Cc1cccc(OCCC(=O)Nc2ccc(F)c(F)c2)c1	-21%	-10%	13%	-9%	10%
CC(=O)C1=C(C)OC(N)=C(C#N)C1c1cc([N+](=O)[O-])ccc1Cl (centres undefined)	-11%	-26%	22µM*	-6%	3%
Cc1cccc(NC(=O)CNC(=O)Cn2ncc(Cl)c(Cl)c2=O)c1C	-21%	.	.	.	-15%
CN(C)S(=O)(=O)c1cccc(C(=O)N2CCc3ccccc32)c1	-20%	0%	-5%	-12%	11%
O=C(Cc1cccs1)N/N=C/C=C\c1ccco1	-31%	-30%	25µM*	-8%	-1%
CC1(C)CC(=O)C(C=Nc2cccnc2/N=C/C2=C(O)CC(C)(C)CC2=O)=C(O)C1	-12%	-3%	22µM*	1%	-12%
CC(C)Sc1oc(-c2ccco2)nc1S(=O)(=O)c1ccc(F)cc1	-42%	?	18µM*	3%	-20%
Cc1ccc(CNC(=O)C2CC3Cn4c(nc5cc(C)c(C)cc54)C3N2C)o1 (centres undefined)	27%	1%	0%	0%	-11%
O=C(O)c1ccc2nc(-c3ccco3)c(-c3ccco3)nc2c1	-21%	6.3µM*	0.5µM*	2%	-11%
Cc1ccc(-c2ccc(=O)n(CCC(=O)N3CCN(c4ccccc4)CC3)n2)cc1	167%	-15%	-19%	-10%	4%
O=C(COC(=O)c1cccc(S(=O)(=O)N2CCc3ccccc3C2)c1)NCc1ccco1	-46%	0%	28µM*	?	-1%
CCN(CC)CCn1c2ccccc2c2nc3ccccc3nc21	-15%	-8%	50µM*	-12%	0%
COCCn1c(=S)[nH]c2cc(C(=O)N3CCN(Cc4ccc5c(c4)OCO5)CC3)ccc2c1=O	1%	8%	-11%	-10%	11%
COc1cc(C2CC(=O)N(CC(=O)Nc3ccccc3F)c3ccccc3S2)cc(OC)c1OC (centres undefined)	.	.	3%	17%	.
COc1c(Cl)ccc(Cl)c1C(=O)NC(=O)N1CCOCC1	-3%	5%	-20%	-10%	6%
CC(=O)SC1CC(=O)N(c2c(C)cccc2C)C1=O (centres undefined)	-20%	-1%	14µM*	-4%	-11%
CCOC(=O)C(=O)Nc1ccc([N+](=O)[O-])cc1OC	-23%	0%	-1%	-3%	-28%
Cc1ccc2cc(CCNS(=O)(=O)c3ccc(Cl)cc3)c(=O)[nH]c2c1C	-5%	3%	-10%	-8%	12%
CCCS(=O)(=O)c1nnnn1-c1cccc(OC)c1	-12%	0%	5.6µM*	?	-29%
CC(/C=N/n1c(-c2n[nH]c3c2CCC3)n[nH]c1=S)=C\c1ccco1	-43%	?	35µM*	-1%	20%
